Test [1] in a line: TOX21_p53_BLA_p2_viability: Viability Assessment in the Tox21 HCT-116 p53 Agonism Beta-lactamase Assay, Phase 2 (AID 2283591).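 Note: compound exposure lasted 16 h at 37 °C; actives lower the ATP signal meaning cytotoxicity.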 Put shortly:
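Cytotoxicity readout: CellTiter-Glo ATP luminescence, 30 min at room temperature, after the beta-lactamase read. Cells were HCT116 exposed 16 h at 37C to compounds pin-transferred at 217-fold dilution from DMSO stocks.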

In test [2] the target is Cellular tumor antigen p53 (Homo sapiens) (UniProt P04637). Briefly: TOX21_p53_BLA_p2_ratio: Tox21 HCT-116 p53 Agonism Beta-lactamase Assay, Ratio, Phase 2 (AID 2283592). Put shortly: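 First, HCT116 reporter cells settle for 5 h at 37C. Next, DMSO compound solutions are pinned in (217-fold dilution) and left 16 h. Finally, CCF4-AM substrate is loaded 2 h at room temperature and the 460/530 nm ratio read.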
Sequence of Cellular tumor antigen p53 (Homo sapiens) (P04637 whole entry, looked up): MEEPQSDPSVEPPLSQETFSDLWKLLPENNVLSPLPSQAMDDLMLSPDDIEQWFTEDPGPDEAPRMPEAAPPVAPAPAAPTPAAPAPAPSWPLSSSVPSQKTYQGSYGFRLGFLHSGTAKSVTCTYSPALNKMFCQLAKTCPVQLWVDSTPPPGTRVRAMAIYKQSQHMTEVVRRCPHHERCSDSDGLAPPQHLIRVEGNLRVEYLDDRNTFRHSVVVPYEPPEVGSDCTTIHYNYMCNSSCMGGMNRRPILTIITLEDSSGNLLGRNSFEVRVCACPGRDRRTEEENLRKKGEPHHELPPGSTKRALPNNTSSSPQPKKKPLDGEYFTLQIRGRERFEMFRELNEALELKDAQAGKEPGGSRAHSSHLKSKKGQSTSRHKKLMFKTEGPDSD

The nature of test [3]: TOX21_p53_BLA_p3_viability: Viability Assessment in the Tox21 HCT-116 p53 Agonism Beta-lactamase Assay, Phase 3 (AID 2283593).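 Note: cells exposed to compound for 16 h before reading.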 Put shortly:
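Cellular ATP was quantified by CellTiter-Glo luminescence, read after 30 min at room temperature. Beforehand, HCT116 cells (4000/well) received compound 5 h post-seeding, 217-fold diluted from DMSO, then incubated 16 h at 37C.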

Results filed as inconclusive are left out. Where a structure was tested more than once in an assay, its records may differ in their call. The source made the active and inactive calls. Rule for the calls: active = hit-call score of the fitted dose curve at least 0.9, where 1 is the maximum; inconclusive = response in the unintended direction; inactive = score below 0.9.

`[O-]/[N+](=N\O)c1ccccc1`: the compound was classed as inactive in test [1], in test [2] and in test [3].
As for `CC(C)Cc1ccc(C(C)C(=O)O)cc1` (stereo not given), the outcome in test [1], in test [2] and in test [3] was inactive.
As to `c1ccc(-c2nn[nH]n2)cc1`, the outcome in test [2] and in test [3] was inactive.
On to `COC(=O)c1cccc(C(=O)OC)c1`, for which the result in test [2] and in test [3] was inactive.
On to `O=C(C=Cc1ccccc1)OCCCc1ccccc1`, for which the compound was called inactive in test [1] and in test [3].
Consider `CCCCC1CCCCC(=O)O1` (stereo not given), for which the result in test [1] and in test [3] was inactive.
Regarding `CCC(=O)OC(C)(C)C1CC=C(C)CC1` (stereo not given), the result in test [2] and in test [3] was inactive.
Turning to `CCCC(O)C(CC)CO` (stereo not given), the compound was classed as inactive in test [1], in test [2] and in test [3].
On to `CCCCC(CC)COC(=O)COc1ccc(Cl)cc1C` (stereo not given), for which the outcome in test [2] and in test [3] was inactive.
Consider `CC(C)=CC(=O)O`, for which the compound was classed as inactive in test [1] and in test [3].
As for `CCCCCCCCOS(=O)(=O)O`, the result in test [1], in test [2] and in test [3] was inactive.
With `C[Si]1(C)N[Si](C)(C)N[Si](C)(C)N1`, the outcome in test [2] was inactive.
As to `CCO[Si](CC)(OCC)OCC`, the outcome in test [2] and in test [3] was inactive.
As to `CCC(C)COC(=O)CC(C)C` (stereo not given), the result in test [2] and in test [3] was inactive.
As for `CC1=CCC(=C(C)C)CC1`, the result in test [1] and in test [3] was inactive.
Regarding `N#CCCCC(C#N)CCC#N` (stereo not given), the result in test [2] and in test [3] was inactive.
With `C=CCS(=O)(=O)O`, the outcome in test [2] and in test [3] was inactive.
On to `CC(C)=CCCC(C)=CC(=O)O`, for which the compound was classed as inactive in test [1] and in test [3].
Consider `CCCCCC1CCC(=O)O1` (stereo not given), for which, in test [2], the outcome was inactive.
With `CC(CO)c1ccccc1` (stereo not given), the result in test [2] and in test [3] was inactive.
Take `O=S(=O)(O)c1cc(O)c(O)c(S(=O)(=O)O)c1`: the call in test [1], in test [2] and in test [3] was inactive.
`NCCN1CCNCC1`: the AC50 in test [2] is 307 pM (active). The result in test [2] and in test [3] was inactive.
For `C=C(C)C(=O)OCCC[Si](OC)(OC)OC`, the result in test [2] and in test [3] was inactive.
Consider `C=CC(C)(CCC=C(C)C)OC(=O)CC` (stereo not given), for which the result in test [2] was inactive.
Turning to `CC1=CC(C)C(C=O)C(C)C1` (stereo not given) (tested in a mixture with another compound), the result in test [2] was inactive.
As to `CC(C)COC(=O)c1ccccc1`, the result in test [2] and in test [3] was inactive.
Regarding `C=CCOC(=O)/C=C\C(=O)OCC=C`, the outcome in test [2] and in test [3] was inactive.
Consider `CC1=CCC(C(C)C)=CC1`, for which the result in test [3] was inactive.
In the case of `CC1=CC(=O)[C@H]2C[C@@H]1C2(C)C`, the result in test [2] and in test [3] was inactive.
With `CCC(C)(C)C1CCC(=O)CC1`, the compound was called inactive in test [1], in test [2] and in test [3].
As to `CC1=CCC(C(C)(C)O)CC1` (stereo not given), the result in test [2] and in test [3] was inactive.
On to `CC(C)CCCC(C)(C)O`, for which the outcome in test [3] was inactive.
For `CC(=O)c1cccnc1`, the result in test [2] was inactive.
The same measure, in the same setting: the result for `CCOC(=O)CCCCCCCCC(=O)OCC` reads “inactive”; that for `O=C(O)c1cc(C(=O)O)c(C(=O)O)cc1C(=O)O`, “inactive”.
For the compound `CCCCCCCCCCCCS`, the result in test [2] and in test [3] was inactive.

As usually defined, the AC50 is the concentration giving half of the maximal activity seen.

(Values after PubChem BioAssay (EPA / NIEHS).)
